Consider 39 compounds from PubChem BioAssay (NCI).

About 79,000 compounds went through this panel and 15% of them were active in at least one assay; those are over-represented in the sample as a whole. Values without a mark were called inactive. Activity calls are given as the source filed them. Cut-off read from the data, not from the text of the source: active = growth inhibition above about 70%; inactive = the rest.

One assay is described as follows: NCI Yeast Anticancer Drug Screen. Data for the rad18 strain (AID 177). To be noted: S. cerevisiae rad18 mutant growth inhibition; at 1.2 µM; active compounds read high. In outline: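 Vehicle-treated cultures served as the baseline for scoring compound-induced growth inhibition in DNA-repair-mutant yeast.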
Turning to `COC(=O)CSSCc1ccc([N+](=O)[O-])cc1`, the growth inhibition is -2%.

With `CCS(=O)(=O)c1ccc(/C=C/C=N/NC(=S)NCC(C)C)cc1`, the growth inhibition was 6%.

Take `N#CC(C(=O)Nc1ccccc1)C1=C(Cl)C(=O)c2ccccc2C1=O` (stereo not drawn): the growth inhibition is -15%.

Take `C[C@H](CCC(=O)NN)[C@H]1CC[C@H]2[C@@H]3CC[C@@H]4C[C@H](O)CC[C@]4(C)[C@H]3CC[C@]12C`: the growth inhibition was -5%.

Turning to `CC[n+]1ccc2c(C)c3[nH]c4ccc(O)cc4c3c(C)c2c1`, the growth inhibition was -23%.

Still in this assay, the particulars now being: S. cerevisiae rad18 mutant growth inhibition; at 3.7 µM; active compounds read high.
`CCCc1cc(C(=O)OCC)cc(CCC)c1O`: the growth inhibition is 0%.

As to `CC(C)[N+]([O-])(CCCNc1c2ccccc2nc2cccc([N+](=O)[O-])c12)C(C)C`, the growth inhibition was 96% (active).

For the compound `COc1cc2c3c(cccc3c1)C(=O)N(CCN(C)C)C2=O`, the growth inhibition is -18%.

For the compound `NC(=O)NN=C(CS)CS`, the growth inhibition was 6%.

In the case of `Cc1ccc(NC(=O)/C(Cl)=C(\Cl)C(=O)O)cc1C`, the growth inhibition was 3%.

As for `CCN(CC)CC[n+]1ccc2c(C)c3[nH]c4ccc(O)cc4c3c(C)c2c1`, the growth inhibition was -2%.

Take `CC(CC(C)(C)[N+](C)(C)C)[N+](C)(C)C` (stereo not drawn): the growth inhibition was 8%.

On to `COc1ccc(OC)c2cc3ccccc3cc12`, for which the growth inhibition was 4%.

In the case of `Nc1ncncc1C(C1=C(O)COC1=O)C1=C(O)COC1=O`, the growth inhibition is 0%.

As for `CSC1=NNC(SC)=NN1`, the growth inhibition is 13%.

Consider `Cc1c(Cl)ccc2c1S(=O)(=O)c1cccc(Cl)c1-2`, for which the growth inhibition is 2%.

In the case of `[O-][n+]1c2ccc(O)cc2nc2ccc(Cl)cc21`, the growth inhibition is 23%.

With `COc1ccc2ccc3ccccc3c2c1C=O`, the growth inhibition is 2%.

As to `Nc1ccc2c(c1)C(=O)c1cccc(N)c1C2=O`, the growth inhibition is 39%.

`O=C(c1ccc(Cl)cc1Cl)C(Cl)Cl`: the growth inhibition was -34%.

For `COc1cc(C(=O)/C=C/c2ccccc2O)ccc1O`, the growth inhibition is 47%.

`O=Cc1cccc2ccc3ccccc3c12`: the growth inhibition was -2%.

Regarding `O=C(Nc1ccc(Cl)cc1)OCC#CCCl`, the growth inhibition was 6%.

Turning to `Cn1ccnc1Oc1ccc(Cl)cc1`, the growth inhibition was -1%.

As for `c1ccc2c(c1)C(=NCCCN1CCCCCC1)c1cccn1-2`, the growth inhibition is 1%.

As to `C/C(=N\O)C1CC2C=C(C#N)C1N(Cc1ccccc1)C2` (stereo not drawn), the growth inhibition is 13%.

Consider `O=[N+]([O-])C(=C(Sc1ccccc1)Sc1ccccc1)C(Cl)=C(Cl)Cl`, for which the growth inhibition was 43%.

Turning to `CCCCCCCCCC/C=C\C(=O)O`, the growth inhibition was 1%.

For `COc1ccc(N=C2C(=O)Nc3ccc(Br)cc32)cc1`, the growth inhibition is -36%.

For `COc1ccccc1C(=O)OCC1CCCN2CCCCC12` (stereo not drawn), the growth inhibition is -21%.

Take `CC(C)(Br)C(=O)/C=C/c1ccc(Cl)c(Cl)c1`: the growth inhibition was 6%.

As to `Nc1ccccc1CC(O)C(=O)O` (stereo not drawn), the growth inhibition was 4%.

In the case of `CC(=O)N/N=C/C(C)(C)C(C)(C)/C=N/NC(C)=O`, the growth inhibition was 1%.

Take `CN(C)c1nc2sc3c(c2c(=O)o1)CCCC3`: the growth inhibition is 1%.

Turning to `CC(C)OC(=O)Oc1ccccc1OC(=O)OC(C)C`, the growth inhibition is 1%.

Take `Cc1ccc(N)c(S)c1`: the growth inhibition is -37%.

On to `O=C(O)c1ccccc1NC(=S)c1ccccc1`, for which the growth inhibition was -4%.

In the case of `COC(=O)c1ccc(NCC2=CC(=O)C=CC2=O)cc1O`, the growth inhibition was 32%.

Consider `NC(N)=N/N=C\c1c2ccccc2cc2ccccc12`, for which the growth inhibition is -68%.

On to `COC(=O)CSSCc1ccc([N+](=O)[O-])cc1`, for which the growth inhibition is 19%.

`CCS(=O)(=O)c1ccc(/C=C/C=N/NC(=S)NCC(C)C)cc1`: the growth inhibition is 2%.

For the compound `N#CC(C(=O)Nc1ccccc1)C1=C(Cl)C(=O)c2ccccc2C1=O` (stereo not drawn), the growth inhibition was -8%.

`C[C@H](CCC(=O)NN)[C@H]1CC[C@H]2[C@@H]3CC[C@@H]4C[C@H](O)CC[C@]4(C)[C@H]3CC[C@]12C`: the growth inhibition is -4%.

Turning to `CC[n+]1ccc2c(C)c3[nH]c4ccc(O)cc4c3c(C)c2c1`, the growth inhibition was 2%.

Staying with this assay, now noted: S. cerevisiae rad18 mutant growth inhibition; at 11.0 µM; active compounds read high.
`CCCc1cc(C(=O)OCC)cc(CCC)c1O`: the growth inhibition is -5%.

Take `CC(C)[N+]([O-])(CCCNc1c2ccccc2nc2cccc([N+](=O)[O-])c12)C(C)C`: the growth inhibition is 96% (active).

With `COc1cc2c3c(cccc3c1)C(=O)N(CCN(C)C)C2=O`, the growth inhibition was -23%.

In the case of `NC(=O)NN=C(CS)CS`, the growth inhibition is 19%.

With `Cc1ccc(NC(=O)/C(Cl)=C(\Cl)C(=O)O)cc1C`, the growth inhibition is 24%.

For the compound `CCN(CC)CC[n+]1ccc2c(C)c3[nH]c4ccc(O)cc4c3c(C)c2c1`, the growth inhibition is 3%.

On to `CC(CC(C)(C)[N+](C)(C)C)[N+](C)(C)C` (stereo not drawn), for which the growth inhibition is 14%.

`COc1ccc(OC)c2cc3ccccc3cc12`: the growth inhibition is 21%.

As to `Nc1ncncc1C(C1=C(O)COC1=O)C1=C(O)COC1=O`, the growth inhibition was -1%.

Consider `CSC1=NNC(SC)=NN1`, for which the growth inhibition is 60%.

Turning to `Cc1c(Cl)ccc2c1S(=O)(=O)c1cccc(Cl)c1-2`, the growth inhibition was 6%.

Consider `[O-][n+]1c2ccc(O)cc2nc2ccc(Cl)cc21`, for which the growth inhibition was 47%.

Consider `COc1ccc2ccc3ccccc3c2c1C=O`, for which the growth inhibition was 3%.

Take `Nc1ccc2c(c1)C(=O)c1cccc(N)c1C2=O`: the growth inhibition is 91% (active).

For `O=C(c1ccc(Cl)cc1Cl)C(Cl)Cl`, the growth inhibition was -1%.

For `COc1cc(C(=O)/C=C/c2ccccc2O)ccc1O`, the growth inhibition is 98% (active).

For `O=Cc1cccc2ccc3ccccc3c12`, the growth inhibition is 6%.

Take `O=C(Nc1ccc(Cl)cc1)OCC#CCCl`: the growth inhibition is 11%.

As to `Cn1ccnc1Oc1ccc(Cl)cc1`, the growth inhibition is 6%.

For `c1ccc2c(c1)C(=NCCCN1CCCCCC1)c1cccn1-2`, the growth inhibition is 4%.

As to `C/C(=N\O)C1CC2C=C(C#N)C1N(Cc1ccccc1)C2` (stereo not drawn), the growth inhibition was 40%.

As to `O=[N+]([O-])C(=C(Sc1ccccc1)Sc1ccccc1)C(Cl)=C(Cl)Cl`, the growth inhibition was 66%.

Take `CCCCCCCCCC/C=C\C(=O)O`: the growth inhibition was -5%.

`COc1ccc(N=C2C(=O)Nc3ccc(Br)cc32)cc1`: the growth inhibition was -39%.

For `COc1ccccc1C(=O)OCC1CCCN2CCCCC12` (stereo not drawn), the growth inhibition was 35%.

Consider `CC(C)(Br)C(=O)/C=C/c1ccc(Cl)c(Cl)c1`, for which the growth inhibition is 3%.

Turning to `Nc1ccccc1CC(O)C(=O)O` (stereo not drawn), the growth inhibition was 10%.

In the case of `CC(=O)N/N=C/C(C)(C)C(C)(C)/C=N/NC(C)=O`, the growth inhibition was 39%.

Regarding `CN(C)c1nc2sc3c(c2c(=O)o1)CCCC3`, the growth inhibition was 3%.

Turning to `CC(C)OC(=O)Oc1ccccc1OC(=O)OC(C)C`, the growth inhibition was 0%.

`Cc1ccc(N)c(S)c1`: the growth inhibition was -22%.

On to `O=C(O)c1ccccc1NC(=S)c1ccccc1`, for which the growth inhibition is -8%.

`COC(=O)c1ccc(NCC2=CC(=O)C=CC2=O)cc1O`: the growth inhibition is 85% (active).

As to `NC(N)=N/N=C\c1c2ccccc2cc2ccccc12`, the growth inhibition was -51%.

`COC(=O)CSSCc1ccc([N+](=O)[O-])cc1`: the growth inhibition is 48%.

For `CCS(=O)(=O)c1ccc(/C=C/C=N/NC(=S)NCC(C)C)cc1`, the growth inhibition is -1%.

For the compound `N#CC(C(=O)Nc1ccccc1)C1=C(Cl)C(=O)c2ccccc2C1=O` (stereo not drawn), the growth inhibition was 90% (active).

On to `C[C@H](CCC(=O)NN)[C@H]1CC[C@H]2[C@@H]3CC[C@@H]4C[C@H](O)CC[C@]4(C)[C@H]3CC[C@]12C`, for which the growth inhibition was 5%.

With `CC[n+]1ccc2c(C)c3[nH]c4ccc(O)cc4c3c(C)c2c1`, the growth inhibition is 23%.
